Rows were chosen to be rich in hits. Some 1.4% of all compounds tested hit in one or more screens of this group.
MBD2 inh – blocks human MBD2 binding to methylated DNA. Q9UBB5. 370,000 compounds, 0.31% hits. TR-FRET, MBD2 binding to methylated oligonucleotide. AID 686964. inhibition, % at 4.4 µM; in the data active = inhibition above about 13%
Target sequence (Q9UBB5 whole entry, looked up): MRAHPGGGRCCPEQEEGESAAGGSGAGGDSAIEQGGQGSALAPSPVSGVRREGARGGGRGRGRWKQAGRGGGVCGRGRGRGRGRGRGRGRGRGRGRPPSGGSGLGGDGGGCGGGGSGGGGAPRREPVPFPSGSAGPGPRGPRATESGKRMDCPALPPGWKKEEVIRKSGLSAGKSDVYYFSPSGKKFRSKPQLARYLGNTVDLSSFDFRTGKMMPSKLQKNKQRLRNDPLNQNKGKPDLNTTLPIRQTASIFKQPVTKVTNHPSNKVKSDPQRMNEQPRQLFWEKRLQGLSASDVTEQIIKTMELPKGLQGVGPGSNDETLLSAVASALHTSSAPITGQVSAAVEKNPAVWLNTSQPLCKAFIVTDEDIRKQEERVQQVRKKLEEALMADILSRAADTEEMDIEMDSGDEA
Casp6 inh – blocks human caspase-6 cleavage activity; purified caspase-6, Z-VEID-R110 cleavage fluorescence; inhibition, % at 12.5 µM; 350,000 compounds, 0.53% hits; AID 686996;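 active = mean inhibition across replicates at least about 35%, with every replicate also reaching that limit, limit read from the data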;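 also: 0% = median of neutral control wells and 100% = no fluorescence left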
Target sequence (P55212 24-179 limits assumed): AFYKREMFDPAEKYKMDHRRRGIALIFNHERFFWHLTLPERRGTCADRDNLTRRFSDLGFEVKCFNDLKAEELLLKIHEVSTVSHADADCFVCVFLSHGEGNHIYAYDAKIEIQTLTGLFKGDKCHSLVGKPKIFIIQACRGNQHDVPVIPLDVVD
Target sequence (P55212 194-293 limits assumed): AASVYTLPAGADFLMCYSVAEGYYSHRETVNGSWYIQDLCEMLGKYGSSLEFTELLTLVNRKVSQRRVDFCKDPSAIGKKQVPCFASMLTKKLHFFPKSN
UHRF1 MBD2 ctr – UHRF1 methyl-DNA binding inhibition; UHRF1 binding to methylated oligo, TR-FRET; 370,000 compounds, 0.75% hits; inhibition, % at 4.4 µM; in the data active = inhibition above about 21%;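 also: UHRF1 SRA domain binding a hemimethylated CpG hairpin DNA probe; 0% = median of test compound wells and 100% = reference inhibitor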
LEDGF integ inh – blocks HIV-1 LEDGF/p75-dependent DNA integration; TR-FRET IN-LEDGF/p75 DNA integration, Eu/Cy5; inhibition, % at 3.7 µM; 370,000 compounds, 0.64% hits; AID 743269;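 active = inhibition above the screen-wide mean plus 3 SD, cut at about 13% in these data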;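 also: signal is the Cy5 over europium emission ratio at 671 and 618 nm; 0% = plate median of compound wells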
IN multimer up – counter-screen for LEDGF/p75 integration inhibitors: HIV-1 integrase multimerization activators; shares compounds with LEDGF integ inh; TR-FRET HIV-1 integrase multimerization, biochemical; activation, % at 7.7 µM; 2,000 compounds, 17% hits; in the data active = activation above about 8.9%
TRFRET interf – counter-screen for LEDGF/p75 integration inhibitors: TR-FRET optical interference | TR-FRET optical interference counterscreen, HIV-1 IN multimerization | AID 1053135 | shares compounds with LEDGF integ inh | inhibition, % at 7.7 µM | 2,000 tested, under 10 active;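 active = inhibition above the mean over all tested compounds plus 3 SD, which no compound reached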;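 also: 0% = integrase with antibodies and DMSO and 100% = antibodies without integrase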
LEDGF integ conf – confirmation of HIV-1 LEDGF/p75-dependent integration inhibitors. inhibition, % at 3.7 µM. 2,000 compounds, 36% hits. shares compounds with LEDGF integ inh. TR-FRET LEDGF/p75-dependent HIV-1 integration, biochemical; in the data active = inhibition above about 14%
The depositor's hits bear a star; . = no result given.

SMILES	MBD2 inh	Casp6 inh	UHRF1 MBD2 ctr	LEDGF integ inh	IN multimer up	TRFRET interf	LEDGF integ conf
CC(C)(C)c1ccc(C(=O)N/C(=C\c2ccco2)C(=O)Nc2ccccc2C(=O)O)cc1	6.4	31.2	16.1	20.0*	1.9	-9.7	25.5*
Cc1nnc(N/N=C/c2cccc(OCc3ccc(Cl)c(Cl)c3)c2)n1N	3.6	.	6.1	56.8*	-0.6	1.9	-4.0
COc1ccccc1Nc1cc2cc(Br)ccc2c(=O)[nH]1	-3.6	.	18.5	21.4*	6.5	-22.8	73.3*
COc1ccccc1COC(=O)N/C=C/c1ccco1	1.4	.	6.2	13.8*	-1.3	4.4	17.1*
O=c1[nH]c(Nc2ccccc2)cc2cc(Br)ccc12	1.5	98.9*	9.6	35.0*	1.6	-5.6	57.6*
O=C(c1ccccc1)N1CC[C@@H]2[C@@H](CO)Nc3ccc(-c4ccccc4F)cc3[C@@H]21	.	-0.5	.	.	.	.	.
CC(=O)N1CC2(C1)[C@H](c1ccc(-c3ccc(F)cc3)cc1)[C@@H](CO)N2C(C)=O	.	-0.3	.	.	.	.	.
O=C(c1cc(-c2cccc(O)c2)on1)N1CCCCCC1	2.4	14.5	-1.0	46.9*	-0.3	1.4	-2.7
Cc1cc(NC2=CC(=O)C(=O)c3ccccc32)no1	-10.8	48.5*	-7.3	15.7*	4.5	-15.9	51.9*
Oc1ccc(/C=N/N(c2ccccc2)c2ccccc2)c(O)c1O	-0.1	25.2	-2.8	25.6*	-1.2	6.0	15.9*
COc1ccc(-n2c(C)cc(/C=N/Nc3nnc(C)n3N)c2C)cc1	-2.4	.	8.9	48.6*	3.4	-11.9	-2.5
Oc1cc(O)c(CN2CCOCC2)cc1CN1CCOCC1	-0.8	-2.2	3.8	7.4	.	.	.
CCC(=O)N[C@H]1C=C[C@@H](CC(=O)NCCN2CCCCC2)O[C@@H]1CO	.	2.0	.	.	.	.	.
COC(=O)\C(C(C)=O)=C(/C=C/C=C/N(C)C)N(C)C	-0.2	.	12.9	33.6*	1.0	-4.9	9.7
CN(C)c1cccc2c(S(=O)(=O)Nc3ccccn3)cccc12	0.4	.	-1.4	19.4*	0.4	-1.5	-1.8
Cc1cccc(S(=O)(=O)N2CCCCN3[C@@H](CO)[C@@H](c4ccc(C#C[C@H](C)O)cc4)[C@@H]3C2)c1	.	-2.2	.	.	.	.	.
O=C(C1CCOCC1)N1CC[C@@H]2[C@H](CO)Nc3ccc(-c4ccc(F)cc4)cc3[C@@H]21	.	-5.4	.	.	.	.	.
CO[C@@H]1CC[C@H]2CCOc3c(C#N)cccc3C(=O)N(C)CC3(CCCCC3)CC(=O)N(C)C[C@H]1O2	.	5.3	.	.	.	.	.
N#Cc1ccccc1OCC(=O)NC1CCCCCC1	7.2	-0.2	7.0	2.1	.	.	.
O=Cc1ccc(-c2c(-c3ccccc3)oc3c2C(OCCCCO)CCC3)o1 (configuration not stated)	-1.2	9.5	2.0	30.1*	0.1	-0.3	6.1
COc1cccc(NC(=O)N2CC3(C2)[C@@H](c2ccccc2)[C@@H](CO)N3C(=O)C2CC2)c1	.	1.5	.	.	.	.	.
CNC[C@@H]1OCCCC[C@H](C)Oc2ccc(NS(=O)(=O)c3ccc(OC)cc3)cc2C(=O)N([C@@H](C)CO)C[C@@H]1C	.	0.4	.	.	.	.	.
COc1ccccc1Cc1c(-c2ccco2)nc2cc(C)c(Br)c(C)n12	10.1	6.0	24.9*	13.6*	6.2	-22.5	20.8*
C/C=C/c1ccccc1[C@@H]1[C@@H](C#N)N(C(C)=O)[C@@H]1CO	.	0.9	.	.	.	.	.
C[C@H](CO)N1C[C@H](C)[C@@H](CN(C)C(=O)Nc2cccc3ccccc23)Oc2ccc(NC(=O)C3CC3)cc2C1=O	.	5.7	.	.	.	.	.
SMILES	MBD2 inh	Casp6 inh	UHRF1 MBD2 ctr	LEDGF integ inh	IN multimer up	TRFRET interf	LEDGF integ conf
Cc1cc(C(=O)Nc2cccc3c2O[C@H](CN(C)C(=O)Nc2ccc4c(c2)OCO4)[C@H](C)CN([C@H](C)CO)C3=O)n(C)n1	.	1.7	.	.	.	.	.
Cc1nnc(N/N=C/c2ccco2)n1N	-9.3	6.0	4.0	42.8*	4.7	-23.6	-3.4
Cc1ccc(Cc2c(-c3ccc(C)cc3)nc3ccc(Cl)cn23)cc1	3.2	-1.1	2.7	1.9	.	.	.
C[C@H](CO)N1C[C@H](C)[C@H](CN(C)S(C)(=O)=O)Oc2ccc(NS(=O)(=O)c3ccc(Cl)cc3)cc2CC1=O	.	1.5	.	.	.	.	.
CCCCNC(=O)c1nc(C2CCN(S(=O)(=O)c3ccccc3)CC2)oc1-c1cccc(C(F)(F)F)c1	-2.6	-1.4	11.7	2.6	.	.	.
Cc1nnc(N/N=C/c2ccccc2C(F)(F)F)n1N	-3.6	-1.5	2.2	45.3*	-0.3	0.8	2.7
CNc1ccc(Br)cc(C(=O)/C=C/c2ccc(OC)cc2OC)c1=O	-0.8	.	-1.2	13.4*	3.5	-12.6	11.6
C[C@@H]1CN([C@H](C)CO)C(=O)Cc2cc(NC(=O)C3CCCCC3)ccc2O[C@H]1CN(C)C(=O)Nc1ccc(C(F)(F)F)cc1	.	-0.6	.	.	.	.	.
COc1ccccc1N1CCN(S(=O)(=O)c2ccc3c(c2)NC(=O)C(C)C(=O)N3)CC1 (configuration not stated)	2.7	1.0	2.8	2.7	.	.	.
Cc1ccccc1-c1cc2c(nn1)-c1ccccc1C2=O	-7.0	.	3.7	61.2*	-0.1	0.7	39.9*
CCc1ccc(/C=C2\C(=N)N3N=C(CC(=O)N4CCCCC4)SC3=NC2=O)cc1	3.9	0.1	3.9	2.8	.	.	.
COc1ccc2c3c([nH]c2c1)[C@@H](CO)N(Cc1nccs1)CC31CN(C(=O)C2CCCC2)C1	.	1.4	.	.	.	.	.
Cc1ccc(CNc2oc(-c3cccs3)nc2C#N)cc1	-1.9	.	-2.3	20.9*	1.4	-7.2	1.6
CC(C)NC(=O)Nc1ccc2c(c1)C(=O)N([C@@H](C)CO)C[C@@H](C)[C@@H](CN(C)CC1CCCCC1)O2	.	-3.0	.	.	.	.	.
COCCN=c1scc(-c2ccco2)n1/N=C/c1ccc(O)c(O)c1O	2.1	12.8	5.5	44.6*	16.0*	-57.3	52.5*
Oc1ccc(/C=N/N2CCOCC2)c(O)c1O	-3.1	7.4	6.6	52.0*	8.5	-43.1	17.8*
CN1CCN(C(=O)/C(=C\c2cccs2)NC(=O)c2ccccc2)CC1	-3.2	-3.4	-1.7	2.7	.	.	.
CC1CN(C)C(C)C/C1=N/Oc1ccccc1[N+](=O)[O-] (configuration not stated)	-7.2	17.3	-5.3	25.6*	0.7	-3.3	1.3
O=C(Nc1ccc(C(=O)O)cc1)/C(=C\c1ccco1)NC(=O)c1ccccc1Cl	-6.2	4.7	6.6	17.2*	2.2	-10.8	2.0
COc1ccc(CCNC(=O)c2cc(Cl)nc3ccccc23)cc1	-2.0	-4.1	-0.1	14.6*	0.8	-3.1	-8.4
CN(C)CC(=O)Nc1ccc2c(c1)[C@@H]1C[C@@H](CC(=O)NCC3CC3)O[C@@H](CO)[C@@H]1O2	.	1.9	.	.	.	.	.
COc1ccc(CN2C(=O)c3cccnc3C2=O)cc1S(=O)(=O)N(C)Cc1ccco1	2.0	2.1	0.8	-4.8	.	.	.
CSc1nnc(-c2ccco2)c(-c2ccco2)n1	0.2	48.0*	18.0	27.3*	5.1	-25.6	45.3*

Screening results: PubChem BioAssay, several laboratories
